# Measured values as given in ChEMBL document CHEMBL4649997, “Data for probe TP-472” (2021).
# How the values were obtained:
# [1] = target: Bromodomain-containing protein 4 (Homo sapiens) (UniProt O60885); conditions: Compound concentration 10.0 uM, Protein concentration 2.0 uM
# [2] = target: T1, Transcription intermediary factor 1-alpha (Homo sapiens) (UniProt O15164); conditions: Compound concentration 10.0 uM, Protein concentration 2.0 uM
# T1 sequence (whole entry): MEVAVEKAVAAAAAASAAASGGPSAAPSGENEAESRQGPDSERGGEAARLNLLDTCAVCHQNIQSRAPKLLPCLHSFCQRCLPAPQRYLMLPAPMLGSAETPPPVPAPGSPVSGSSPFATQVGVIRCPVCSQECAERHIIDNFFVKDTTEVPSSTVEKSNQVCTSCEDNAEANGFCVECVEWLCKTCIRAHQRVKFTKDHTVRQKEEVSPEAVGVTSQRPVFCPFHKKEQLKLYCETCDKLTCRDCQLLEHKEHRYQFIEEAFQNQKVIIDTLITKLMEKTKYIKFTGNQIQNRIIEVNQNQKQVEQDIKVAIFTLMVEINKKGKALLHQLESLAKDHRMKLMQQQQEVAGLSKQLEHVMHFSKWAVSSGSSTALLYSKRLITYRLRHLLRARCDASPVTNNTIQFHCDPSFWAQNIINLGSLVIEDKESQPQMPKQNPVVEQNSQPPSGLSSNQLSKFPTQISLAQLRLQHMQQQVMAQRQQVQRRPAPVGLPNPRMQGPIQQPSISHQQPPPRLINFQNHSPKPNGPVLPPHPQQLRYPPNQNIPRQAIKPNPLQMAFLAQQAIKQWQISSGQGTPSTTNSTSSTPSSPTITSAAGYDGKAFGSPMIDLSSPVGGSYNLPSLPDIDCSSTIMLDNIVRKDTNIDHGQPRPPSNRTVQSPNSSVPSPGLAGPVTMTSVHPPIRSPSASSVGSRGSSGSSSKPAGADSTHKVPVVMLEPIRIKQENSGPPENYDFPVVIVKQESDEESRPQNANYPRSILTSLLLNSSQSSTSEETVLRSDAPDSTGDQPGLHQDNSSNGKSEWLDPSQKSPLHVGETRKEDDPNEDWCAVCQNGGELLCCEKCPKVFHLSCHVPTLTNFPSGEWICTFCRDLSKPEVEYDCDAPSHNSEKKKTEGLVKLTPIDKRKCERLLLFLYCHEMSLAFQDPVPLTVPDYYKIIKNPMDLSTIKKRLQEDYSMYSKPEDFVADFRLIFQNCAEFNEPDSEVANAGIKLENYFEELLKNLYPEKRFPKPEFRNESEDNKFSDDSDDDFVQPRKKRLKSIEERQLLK
smiles,measurement,setting,value
CC(=O)c1cc(-c2cc(C(=O)NC3CC3)ccc2C)c2ncccn12,ΔTm,[1],0.28 °C
same,ΔTm,[2],0.37 °C
